# Reference: PubChem BioAssay (NCATS)
# Records with an inconclusive call do not appear. A call without a number means that no potency is given here. Active and inactive are the calls of the source. Calls come from the whole dose curve; as a rule, active = well fitted curve in the direction sought with a large enough effect; inconclusive = small, poorly fitted or top-dose-only effect, or another doubt; inactive = no such curve, though single readings can be large; an effect the other way counts as inactive or inconclusive.
# Experiments:
# [1] = qHTS for Inhibitors of Plasmodium falciparum (7G8) proliferation (AID 504316); note: nearly all actives have a fitted effect of over 65% in size; note: potency is the fitted concentration of half-maximal effect
# Procedure, shortened: (§1)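 Parasite growth measured as SYBR Green DNA fluorescence (ex 485, em 535 nm) after overnight lysis following 72 h culture at 37 °C, 0.3% parasitemia, 2.5% hematocrit. Values normalized against DMSO and 0.29 uM artemisinin controls, with plate-stack correction.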
# [2] = qHTS for Inhibitors of Plasmodium falciparum (CP250) proliferation (AID 504320)
# Procedure, shortened: as §1
# [3] = qHTS for Inhibitors of Plasmodium falciparum (HB3) proliferation (AID 504318); note: nearly all actives have a fitted effect of over 60% in size; note: potency is the fitted concentration of half-maximal effect
# Procedure, shortened: as §1
# [4] = qHTS for Inhibitors of Plasmodium falciparum (GB4) proliferation (AID 504315); note: nearly all actives have a fitted effect of over 50% in size; note: potency is the fitted concentration of half-maximal effect
# Procedure, shortened: as §1
SMILES,Potency [1],Potency [2],Potency [3],Potency [4]
C[C@H]1CC[C@H]2C(=O)N(Cc3ccc(Cl)cc3)C[C@@H](O)CN2[C@H]1c1ccc(Br)cc1,1690 nM (active),inactive,–,–
COC(=O)C1=C(C(=O)OC)[C@@H]2N(C)c3ccccc3[C@@]23C[C@@H](C(=O)OC)N(C(=O)NC2CCCC2)C3=N1,–,inactive,inactive,–
COC(=O)C1=C(C)N(Cc2ccccc2)C(=NCc2ccc(OC)cc2)NC1c1cccc(F)c1 (stereo not given),–,–,inactive,–
C=CC[C@@H]1C=C[C@H](ON=C(C)CCN2CCCCc3nc(C)c(C)cc32)[C@H](CO)O1,–,inactive,inactive,inactive
COC1=CC2C(=O)C([C@@H]3c4ccccc4C[C@]23C)C1(O)c1cccc(OC)c1 (stereo not given in full),–,inactive,–,–
C=C(C)C(=O)C=CC=Cc1ccccc1,inactive,inactive,inactive,–
COC(=O)C1=C(C)N(CC2CC2)C(=O)NC1CCc1ccccc1 (stereo not given),–,inactive,–,inactive
CCN1C(=NCc2cccc(Cl)c2)N[C@@H](CCc2ccccc2)[C@H](C(=O)OC)[C@H]1C,inactive,inactive,inactive,–
COC1=C[C@@H](C(=O)N[C@H]2CCCC[C@H]2NC(C)=O)[C@]2(C)Cc3ccccc3[C@H]2CC1=O,–,inactive,–,inactive
COC(=O)C1=C(C(=O)OC)[C@@H]2N(C)c3ccccc3[C@@]23CCC(=O)N(Cc2ccc4c(c2)OCO4)C3=N1,–,inactive,–,inactive
O=C1C2=C(C(=O)c3ccccc31)[C@H]1O[C@](CCCCN3C(=O)c4ccccc4C3=O)(Cc3ccccc31)O2,1690 nM (active),inactive,1690 nM (active),1690 nM (active)
COc1ccc(O[C@H]2C=C[C@@H](c3ccccc3)O[C@H]2COC(=O)CCC(C)=NOCC[C@@H]2C=C[C@H](OC(C)=O)[C@@H](COC(C)=O)O2)cc1,–,inactive,inactive,–
N#Cc1ccc2c(c1)C[C@]1(CCCCN3C(=O)c4ccccc4C3=O)Oc3cc(-c4ccccc4)oc(=O)c3[C@H]2O1,–,–,inactive,inactive
C[C@H]1CC[C@H]2C(=O)N(Cc3cccc([N+](=O)[O-])c3)C[C@H](O)CN2[C@H]1c1cccc(Br)c1,–,inactive,–,–
CC12C=C(C=Cc3ccc(Br)cc3)C(C)(C1)[C@H](c1ccc(Br)cc1)CC2=O (stereo not given in full),1690 nM (active),–,1690 nM (active),–
Cc1cc2c(nc1C)CCCN2CC(O)CN1CCN(C)CC1 (stereo not given),–,inactive,inactive,inactive
